RE007 growth inh: less growth of the S. pombe RE007 Vpr strain; S. pombe RE007 Vpr strain, BacTiter-Glo ATP luminescence, 24 h; AID 651644; Potency, µM (top dose mostly 92.2 µM), hits mostly inhibitors; 360,000 tested, 0.21% active; active means well fitted falling curve with a large enough effect; inconclusive means small, poorly fitted or top-dose-only effect; inactive means no such curve, though single readings can be large or run the other way; further: nearly all actives have a fitted effect of over 50% in size
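Fission yeast RE007 carrying one integrated HIV-1 vpr copy, seeded at OD 0.01 in PMG+AL medium with 23 nL pinned compound. Grown 24 h at 30 degrees; viability read by BacTiter-Glo luminescence after 5 min.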
SARS PLpro yeast: blocks SARS-CoV papain-like protease in a yeast assay; S. cerevisiae expressing SARS-CoV PLpro, growth rescue; Potency, µM (highest dose often 32.9 µM), most hits filed as activators; 330,000 tested, 0.19% active; AID 485353; calls by dose curve; further: nearly all actives have a fitted effect of over 55% in size
Tb PYK inh: T. brucei pyruvate kinase inhibition | TbPYK enzyme, Kinase-Glo Plus ATP luminescence, 45 min | 410,000 tested, 0.12% active | Q57TT1 | Potency, µM (titrated, usually from 76.8 µM), actives largely listed as inhibitors; further: nearly all actives have a fitted effect of over 50% in size
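TbPYK + substrate in 50 mM TEA pH 7.2, 100 mM KCl, 10 mM MgCl2, 0.05% BSA, 0.01% Tween-20; cpd pinned; ADP 130 uM final; 45 min RT; Kinase-Glo Plus 10 min; luminescence endpoint.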
AMA1 RON2 block: AMA1-RON2 (P. falciparum) interaction inhibition; AlphaScreen AMA1-biotinylated RON2 peptide binding; Potency, µM (top dose mostly 58.2 µM), usual class: inhibitors; 360,000 tested, 0.2% active; AID 720542; further: nearly all actives have a fitted effect of over 45% in size
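AMA1 (3D7) with his tag at 25 nM final met compounds first, then biotinylated RON2 peptide at 25 nM; detection used donor plus acceptor beads, 10 µg/mL apiece, read by AlphaScreen after 30 min at room temperature.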
LmPK inhibitor: LmPK (Leishmania mexicana) enzyme inhibition; purified LmPK, Kinase-Glo ATP luminescence, 1 h; Potency, µM (doses to about 57.5 µM), actives largely listed as inhibitors; AID 1721; 290,000 tested, 0.37% active; Q27686
Target sequence (Q27686 whole entry, looked up): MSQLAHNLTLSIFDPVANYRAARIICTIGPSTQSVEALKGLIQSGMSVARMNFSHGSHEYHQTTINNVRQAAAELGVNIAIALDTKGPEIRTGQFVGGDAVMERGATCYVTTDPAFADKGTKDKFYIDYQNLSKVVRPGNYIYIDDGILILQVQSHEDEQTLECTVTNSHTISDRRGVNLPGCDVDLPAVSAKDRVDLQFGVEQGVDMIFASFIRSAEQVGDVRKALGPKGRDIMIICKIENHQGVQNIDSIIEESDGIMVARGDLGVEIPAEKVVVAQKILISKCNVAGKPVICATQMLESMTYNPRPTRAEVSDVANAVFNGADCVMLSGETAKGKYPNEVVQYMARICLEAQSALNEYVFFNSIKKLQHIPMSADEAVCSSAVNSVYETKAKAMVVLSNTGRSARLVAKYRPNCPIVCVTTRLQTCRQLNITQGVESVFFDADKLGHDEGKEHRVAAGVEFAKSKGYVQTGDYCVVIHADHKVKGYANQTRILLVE
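Screened at intermediate enzyme activity to detect both inhibitors and activators: LmPK at 0.1 nM, with a 0.5 nM enzyme column as activation reference. PEP 0.5 mM, ADP 0.1 mM; ATP detected by luminescence after 1 h.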
Of the large screens only hits and unclear results are named; the others gave an inactive call. Only some compounds are listed: those with a hit (about 0.81% of all), similar ones and a draw of the others. Unless noted, the call rests on the fitted dose curve; in most records, active means well fitted curve in the direction sought with a large enough effect; inconclusive means small, poorly fitted or top-dose-only effect, or another doubt; inactive means no such curve, though single readings can be large; an effect the other way counts as inactive or inconclusive.

C[C@H](CO)NC(=O)c1[nH]cnc1C(=O)Nc1cccc(Cl)c1	none (no result: SARS PLpro yeast, LmPK inhibitor)
c1ccc(-c2nc3ccccc3o2)nc1	none
COc1cc2c(cc1OC)C(=Cc1ccc(N(C)C)cc1)C=C2	AMA1 RON2 block 8.9µM (no result: SARS PLpro yeast, LmPK inhibitor)
O=C1CCCN1CCC1CCN(C2CC(=O)N(c3ccc(Cl)cc3)C2=O)CC1 (configuration not stated)	RE007 growth inh 5µM (no result: SARS PLpro yeast)
O=C1NCCN1CCN1CCC(c2cn(-c3ccc(F)cc3)c3ccc(Cl)cc23)CC1	none (no result: RE007 growth inh, SARS PLpro yeast, AMA1 RON2 block, LmPK inhibitor)
COc1ccc(NC(=O)Cn2cnc3ccc(S(=O)(=O)N4CCC(C)CC4)cc3c2=O)cc1Cl	none (no result: RE007 growth inh, SARS PLpro yeast, AMA1 RON2 block, LmPK inhibitor)
CCOc1cc(/C=N/O)ccc1OCc1ccc(C)cc1	none
COc1ccc(OC)c(Nc2nc(=O)c3cccnc3s2)c1	Tb PYK inh 35.5µM
COc1ccc(Br)cc1C(C[N+](=O)[O-])c1c(N)n(C)c(=O)n(C)c1=O (configuration not stated)	RE007 growth inh 10µM
Cc1ccc(Nc2nc(=O)c3cccnc3s2)cc1	none
CC(C)n1c(=O)[nH]c2ccccc21	none
COc1ccc(CCNC(=O)C2CCN(S(=O)(=O)c3ccc(F)cc3)CC2)cc1	none
O=C(/C=C/c1ccc(O)c(O)c1)OC1C(O)CC(OC(=O)/C=C/c2ccc(O)c(O)c2)(C(=O)O)CC1O (configuration not stated)	Tb PYK inh inconclusive, LmPK inhibitor 2µM
C(=N\Nc1nc2ccccc2[nH]1)/c1ccncc1	none
Cc1cccc(-n2c(CNC(=O)c3cccc([N+](=O)[O-])c3C)n[nH]c2=S)c1	Tb PYK inh 8.9µM
CCCCNc1c([N+](=O)[O-])cc(C)cc1[N+](=O)[O-]	AMA1 RON2 block 19µM
c1ccc2nc(-c3nc4ccccc4o3)ccc2c1	RE007 growth inh inconclusive, Tb PYK inh inconclusive, LmPK inhibitor 3.2µM
CCCOc1ccc(/C=N/NC(=S)Nc2ccccc2[N+](=O)[O-])c(O)c1	SARS PLpro yeast 10µM
CCCCCCCCCCCCSCCOCCO	none (no result: RE007 growth inh, SARS PLpro yeast, AMA1 RON2 block, LmPK inhibitor)
Cc1cccc(OCc2n[nH]c(=S)n2-c2ccccc2)c1	Tb PYK inh inconclusive
COc1ccc(CCNC(=O)CSc2cn(CCNC(=O)c3c(F)cccc3F)c3ccccc23)cc1OC	none (no result: RE007 growth inh, SARS PLpro yeast, AMA1 RON2 block, LmPK inhibitor)
CCN1CCN(C(=O)c2ccc3c(c2)N(Cc2c(F)cccc2Cl)C(=O)c2ccccc2S3)CC1	none (no result: RE007 growth inh, SARS PLpro yeast, AMA1 RON2 block, LmPK inhibitor)
CC1CCN(C2CC(=O)N(c3ccccc3)C2=O)CC1 (configuration not stated)	RE007 growth inh 20µM
C(=N\Nc1nc2ccccc2[nH]1)/c1cccs1	LmPK inhibitor 14µM
CCOC(=O)CNC(=O)c1sc(NC(=O)c2ccccc2F)nc1C	LmPK inhibitor 13µM
O=C(O)c1ccc(/C=N/N2CCN(C3c4ccccc4-c4ccccc43)CC2)cc1	LmPK inhibitor 22µM
CN(C)c1ccc2nc3ccc(=O)cc-3sc2c1	RE007 growth inh 45µM, Tb PYK inh inconclusive, AMA1 RON2 block inconclusive (no result: SARS PLpro yeast, LmPK inhibitor)
CCCCCCN1C=CC(=C2C(=O)c3ccccc3C2=O)C=C1	LmPK inhibitor inconclusive
O=C(Nc1ccc(-c2nc3cccnc3s2)cc1)C1CCCO1 (configuration not stated)	Tb PYK inh inconclusive, LmPK inhibitor 14µM
CCCCCCCOC(=O)C[N+](C)(C)CCOC1CC2CCC1(C)C2(C)C (configuration not stated)	none
Cc1ccc(S(=O)(=O)SCCCSS(=O)(=O)c2ccc(C)cc2)cc1	RE007 growth inh inconclusive, Tb PYK inh 4µM (no result: SARS PLpro yeast, LmPK inhibitor)
CCCOc1ccc(N2C(=O)CC(N3CCC(C(=O)OCC)CC3)C2=O)cc1 (configuration not stated)	RE007 growth inh 5.6µM
Cc1ccc(-n2c(C3CC3c3ccc(Cl)cc3)n[nH]c2=S)cc1 (configuration not stated)	SARS PLpro yeast inconclusive, Tb PYK inh inconclusive, LmPK inhibitor 7.94µM
c1ccc(CNCc2ccco2)cc1	none
CN(C)c1ccc(N=Nc2ccc3ncccc3c2)cc1	AMA1 RON2 block inconclusive (no result: SARS PLpro yeast, LmPK inhibitor)
CCCCCNC(=O)C(c1ccncc1)n1c(=O)c(-c2cc3ccccc3[nH]2)nc2ccccc21 (configuration not stated)	none (no result: SARS PLpro yeast, Tb PYK inh, LmPK inhibitor)
Cc1ccccc1C(=O)Nc1ccc(N(C)C)c2ccccc12	none
CCCc1cc(-n2ccnc2)n2c(nc3ccccc32)c1C#N	none
COc1ccc(CN2CCN(Cc3ccc(C(F)(F)F)cc3)CC2)c(OC)c1	AMA1 RON2 block 25µM
Cc1ccc(NC(=O)CCCCCC2NC(=O)NC2C)cc1 (configuration not stated)	AMA1 RON2 block 0.21µM
CCCOc1ccc(N2C(=O)CC(N3CCOCC3)C2=O)cc1 (configuration not stated)	RE007 growth inh inconclusive
CCCN1CCCc2cc(CN(CCCN3CCOCC3)C(=O)Nc3ccc(OCC)cc3)ccc21	AMA1 RON2 block 27µM
CCCCNc1c([N+](=O)[O-])cc(C(=O)O)cc1[N+](=O)[O-]	none
Cc1ccc(-n2nc(C(C)(C)C)cc2NC(=O)Nc2ccc(OCCN3CCOCC3)c3ccccc23)cc1	none (no result: RE007 growth inh, SARS PLpro yeast, AMA1 RON2 block, LmPK inhibitor)
Clc1ccccc1Nc1nnc(-c2ccncc2)s1	RE007 growth inh 31.6µM, Tb PYK inh inconclusive, LmPK inhibitor 4.47µM
CC(=O)O[C@H]1C[C@@H]2OC3C=C(C)CCC3(C)[C@@]1(C)[C@@]21CO1 (some centres not stated)	RE007 growth inh 3.2µM (no result: SARS PLpro yeast, LmPK inhibitor)
CCC(=O)N1CCc2cc(S(=O)(=O)CCC(=O)Nc3cc(Cl)ccc3OC)ccc21	none (no result: RE007 growth inh, SARS PLpro yeast, AMA1 RON2 block, LmPK inhibitor)
CC(C)Cc1nnc(NC(=O)CN2C(=O)NC3(CC(C)CC(C)(C)C3)C2=O)s1 (configuration not stated)	none (no result: LmPK inhibitor)
Cc1ccc(OCC(=O)NCC(=O)OCc2cc(=O)n3nc(CC(C)C)sc3n2)cc1	none (no result: RE007 growth inh, SARS PLpro yeast, AMA1 RON2 block, LmPK inhibitor)
O=C1CC(N2CCC(c3nc4ccccc4o3)CC2)C(=O)N1c1ccc(F)cc1 (configuration not stated)	RE007 growth inh inconclusive
CCOC(=O)c1cc(NC(=O)c2ccc(Cl)cc2)c(=O)n2c1oc1ccccc12	none (no result: RE007 growth inh, SARS PLpro yeast, AMA1 RON2 block, LmPK inhibitor)
N#Cc1c(NC(=O)CCC(=O)O)sc2c1CCCCC2	Tb PYK inh 35µM
O=C(Nc1ccc(Oc2ccccc2)cc1)c1ccc2nc([C@@H]3O[C@H](CO)[C@H](O)[C@H](O)[C@H]3O)[nH]c2c1	none (no result: SARS PLpro yeast, LmPK inhibitor)
Cc1ccc(-n2c([C@@H]3C[C@H]3c3ccccc3)n[nH]c2=S)cc1	Tb PYK inh inconclusive, LmPK inhibitor inconclusive
